The source of these data is PubChem BioAssay AID1852 (Sanford-Burnham Center for Chemical Genomics, 2009).

In all, about 2,500 compounds went through this assay and about 1,100 (44%) were called active. The set was probably picked from earlier hits. The list shows a part of the results. Unmarked numbers belong to inactive results.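 How the source made its calls: active means inhibition above 50% at 4 µM in the single-point screen; inactive means inhibition of 50% or less.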

What is called inhibition is the relative decrease from the control value, in per cent.

This test is described as follows: TNF-a-driven NF-kB reporter inhibitors, primary screen, selectivity assay for NOD1/NOD2 signaling inhibitor project, cell-based, HEK293T NF-kB-Luc, luminescence (AID 1852). Conditions: TNF-a induced, 14 h, at 4 µM, stronger effect = higher value.
With `CC(=O)OC[C@]12CCC(C)=C[C@H]1O[C@@H]1[C@H](O)[C@@H](OC(C)=O)[C@@]2(C)[C@]12CO2`, the inhibition is 102% (active).

For `O=C1NC(=O)N(Cc2ccco2)C(=O)/C1=C/C=C/c1ccco1`, the inhibition was -10.1%.

Take `CCN1/C(=C\C=C\C2=[N+](CC)c3ccccc3C2(C)C)C(C)(C)c2ccccc21`: the inhibition is 101% (active).

Consider `Cc1cccc(OCCn2cccc2/C=C2/C(=O)NC(=O)N(Cc3ccco3)C2=O)c1`, for which the inhibition was 9.6%.

In the case of `COc1ccc(-[n+]2c(-c3ccccc3)cc(-c3ccc(C)cc3)cc2-c2ccccc2)cc1`, the inhibition was 75.4% (active).

`COc1cc(OC)c(OC)cc1/C=C1/C(=O)NC(=O)N(Cc2ccccc2)C1=O`: the inhibition is 29.5%.

For the compound `CN1/C(=C\C=C\C2=[N+](C)c3ccc4ccccc4c3C2(C)C)C(C)(C)c2ccccc21`, the inhibition is 87.9% (active).

With `O=C1C(=O)c2ccccc2-c2ccccc21`, the inhibition is 104% (active).

For the compound `O=C(c1ccc(Cl)cc1)C1CCCN(Cc2ccc3ncccc3c2)C1` (stereo not drawn), the inhibition is 29.7%.

Regarding `O=C1NC(=O)N(c2ccccc2)C(=O)/C1=C/C=C/c1ccco1`, the inhibition was 32%.

In the case of `Cc1cccc(-n2c(/C=C/c3ccc([N+](=O)[O-])o3)nc3ccccc3c2=O)c1`, the inhibition was 91.9% (active).

With `C=CCN1C(=O)NC(=O)/C(=C/C=C/c2ccccc2)C1=O`, the inhibition was 49.4%.

For `Cc1ccc(N2C(=O)NC(=O)/C(=C\C=C\c3ccco3)C2=O)cc1`, the inhibition is 9.7%.

For `CC1=CC(=Cc2sc3ccccc3[n+]2C)C=C(C)O1`, the inhibition was 43.4%.

In the case of `CCn1nc(-c2ccccc2)nc2c(=O)n(C)c(=O)nc1-2`, the inhibition was 99.1% (active).

As for `CN1CCN(c2ncnc3ccc(Br)cc23)CC1`, the inhibition was 33%.

As for `CCn1nc(/C=C/c2ccccc2)nc2c(=O)n(C)c(=O)nc1-2`, the inhibition is 104% (active).

Regarding `CN1C(=O)/C(=C/c2cccn2-c2ccc3ccccc3c2)C(=O)NC1=S`, the inhibition was 5.6%.

For the compound `C=C(C=O)CC1CC(O)[C@]2(C)OC3CC4OC5C[C@]6(C)O[C@]7(C)CCC8OC9C[C@]%10(C)OC%11C(C)=CC(=O)OC%11CC%10OC9C[C@@H](C)C8OC7CC6O[C@]5(C)CC5OC5C4OC3CC2O1` (stereo partly drawn), the inhibition was 80.4% (active).

`COC(=O)[C@]12OC[C@]34C([C@@H](O)[C@@H]1O)[C@]1(C)CC(=O)C(O)=C(C)[C@@H]1C[C@H]3OC(=O)[C@H](O)[C@@H]24` (stereo partly drawn): the inhibition was 76.8% (active).

In the case of `CCCCCCCn1c(=O)c(C(=O)Nc2cnccn2)c(O)c2ccccc21`, the inhibition is 34.9%.

As to `COc1cccc(N2C(=O)/C(=C/c3ccc(C)o3)C(=O)NC2=S)c1`, the inhibition is 40.9%.

Consider `COc1ccc(-n2c(/C=C/c3ccc(O)cc3)nc3ccccc3c2=O)cc1`, for which the inhibition was 3.4%.

Take `Cc1nc2c(=O)n(C)c(=O)nc-2n(C)n1`: the inhibition was 99.4% (active).

In the case of `O=C1NC(=O)N(c2ccccc2)C(=O)/C1=C\C=C\c1ccccc1`, the inhibition is 45.9%.

For `CCCCn1c(=O)c(C(=O)Nc2cnccn2)c(O)c2ccccc21`, the inhibition was 3.4%.

Regarding `CC[C@@]1(O)C(=O)OCc2c1cc1n(c2=O)Cc2cc3ccccc3nc2-1`, the inhibition was 98.4% (active).

For `CCC(C)C(NC(=O)CCCNC(=O)CCC(=O)OC1O[C@H]2OC3(C)CC[C@H]4[C@H](C)CCC(C1C)C24OO3)C(=O)O` (stereo partly drawn), the inhibition was 87.7% (active).

With `Cc1ccc(/C=C2\C(=O)NC(=S)N(c3ccccc3F)C2=O)s1`, the inhibition is 106% (active).

Take `CCCCCCn1c(=O)c(C(=O)Nc2cnccn2)c(O)c2ccccc21`: the inhibition was 52.2% (active).

With `C=C1C(=O)O[C@@H]2C[C@@H](C)[C@@H]3C4OC4C(=O)[C@@]3(C)[C@@H](O)[C@H]12` (stereo partly drawn), the inhibition is 96.7% (active).

For `C=CCn1c(O)c(C(C)=NCc2cc(OC)cc(OC)c2)c(=O)[nH]c1=O`, the inhibition is 16%.

On to `Cc1ccccc1-n1c(O)c(/C=C2/C(c3ccccc3)=Nc3ccccc32)c(=O)[nH]c1=O`, for which the inhibition is 16.1%.

For `CC(C)N1C(=O)/C(=C/C=C/c2ccco2)C(=O)N(Cc2ccco2)C1=O`, the inhibition was 22.9%.

For `C[C@]12CCC3C(CCC4=CC(O)CC[C@@]43/C=N/O)C1(O)CCC2C1=CC(=O)OC1` (stereo partly drawn), the inhibition is 97.3% (active).

For the compound `CC(C)(C)c1ccc(CSc2cnn(C(C)(C)C)c(=O)c2Cl)cc1`, the inhibition is 48.3%.

As for `Cc1ccc(Sc2ccc(C=C3C(=O)N(C)C(=O)N(C)C3=O)o2)cc1`, the inhibition was -5.5%.

As for `CCCCCn1c(=O)c(C(=O)Nc2cnccn2)c(O)c2ccccc21`, the inhibition is 53.4% (active).

`COc1ccc(-n2c(O)c(/C=C3\C=Nc4ccc(Br)cc43)c(=O)[nH]c2=O)cc1`: the inhibition is 23.8%.

For the compound `CN1C2CCC1/C(=C/c1ccccn1)C(=O)/C2=C\c1ccccn1`, the inhibition was 102% (active).

As for `CCOc1ccc(-c2cc(C)[n+](CCN(CC)CC)c(-c3ccc(OCC)cc3)c2)cc1`, the inhibition is 51.9% (active).

As to `COC1CC(OC2CCC3(C)C(CCC4C3CCC3(C)C(C5=CC(=O)OC5)C(OC(C)=O)CC43O)C2)OC(C)C1OC1OC(COC2OC(CO)C(O)C(O)C2O)C(O)C(O)C1O` (stereo not drawn), the inhibition is 94.7% (active).

With `O=Cc1cn(Cc2cccc([N+](=O)[O-])c2)c2ccccc12`, the inhibition was 86.7% (active).

For `COc1ccc(-c2cc(-c3ccccc3)[n+](C)c(-c3ccccc3)c2)cc1`, the inhibition was 46.4%.

Take `CN(C)c1ccc(-[n+]2c(-c3ccccc3)cc(-c3ccccc3)cc2-c2ccccc2)cc1`: the inhibition was 94.6% (active).

For `CN1C(=O)NC(=O)/C(=C\C=C\c2ccccc2[N+](=O)[O-])C1=O`, the inhibition was 72.4% (active).

Take `CC(=O)c1cn(Cc2ccccc2F)c2ccccc12`: the inhibition is 31.5%.

Take `O=C(c1ccc(Cl)cc1)C1CCCN(Cc2cccc3ncccc23)C1` (stereo not drawn): the inhibition is 29.9%.

For `O=c1c2ccccc2nc(/C=C/c2ccc3c(c2)OCO3)n1-c1ccccc1`, the inhibition is -34.6%.

Regarding `O=c1c2ccccc2nc(/C=C/c2ccc([N+](=O)[O-])o2)n1-c1ccc(O)cc1`, the inhibition was 89.7% (active).

For the compound `CC(=O)c1c(C)n(C2CCCCC2)c2ccc(O)cc12`, the inhibition is 90% (active).

With `Cc1cc(C)cc(N2C(=O)NC(=O)/C(=C/c3cccn3-c3ccc(Cl)cc3)C2=O)c1`, the inhibition was -24%.

As for `C=C1C(=O)O[C@@H]2C[C@@H](C)[C@@H]3C=CC(=O)[C@@]3(C)[C@@H](O)[C@H]12`, the inhibition was 104% (active).

Take `CCCCCn1c(=O)c(C(=O)Nc2ccccc2S(N)(=O)=O)c(O)c2ccccc21`: the inhibition is -7%.

For the compound `O=C1NC(=O)N(CCc2ccc(F)cc2)C(=O)/C1=C\C=C\c1ccccc1`, the inhibition is 56% (active).

In the case of `C=C1C(=O)O[C@H]2C[C@@H](C)[C@@H]3C=CC(=O)[C@@]3(C)C[C@H]12`, the inhibition is 108% (active).

In the case of `O=C1NC(=S)N(c2ccccc2F)C(=O)/C1=C\c1cccs1`, the inhibition is -11.1%.

For `O=C1NC(=O)N(Cc2ccccc2)C(=O)/C1=C/C=C/c1ccco1`, the inhibition was 36.6%.

Regarding `O=c1c2ccccc2nc(/C=C/c2ccccc2O)n1-c1ccccc1O`, the inhibition is 64.8% (active).

Turning to `O=C(c1ccc(C(F)(F)F)cc1)C1CCCN(Cc2ccncc2)C1` (stereo not drawn), the inhibition was 30.7%.

Regarding `C=C1C(=O)O[C@@H]2C[C@@H](C)[C@@H]3C=CC(=O)[C@@]3(C)[C@@H](OC(=O)CC(=O)O[C@H]3[C@@H]4C(=C)C(=O)O[C@@H]4C[C@@H](C)[C@@H]4C=CC(=O)[C@]43C)[C@H]12`, the inhibition is 103% (active).

Turning to `O=C(c1cc(-c2ccc(Cl)cc2)n(-c2ccc(Cl)cc2Cl)n1)N1CCOCC1`, the inhibition was -36%.

On to `Nc1nonc1C(=O)N/N=C/c1ccc([N+](=O)[O-])o1`, for which the inhibition was 31.1%.

For the compound `CC(C)CC(NC(=O)CCCNC(=O)CCC(=O)OC1O[C@H]2OC3(C)CC[C@H]4[C@H](C)CCC(C1C)C24OO3)C(=O)O` (stereo partly drawn), the inhibition was 55.3% (active).

As for `O=c1nc(/C=C/c2ccc(Cl)cc2Cl)cc(C(F)(F)F)[nH]1`, the inhibition was -105%.

Turning to `O=C1NC(=O)N(Cc2ccc(F)cc2)C(=O)/C1=C\C=C\c1ccco1`, the inhibition is 89.3% (active).

As to `CCCCN=C[C@]12CCC(O)CC1(O)CCC1[C@@H]2CC[C@]2(C)[C@H](C3C=CC(=O)O3)CCC12O` (stereo partly drawn), the inhibition is 92.1% (active).

Consider `O=c1[nH]c(=O)n(-c2ccccc2F)c(O)c1/C=C1\C=Nc2ccccc21`, for which the inhibition was 14.8%.

Take `C[C@H]1CCC[C@@H](O)CCC/C=C/c2cc(O)cc(O)c2C(=O)O1`: the inhibition is 73.6% (active).

Consider `NC(=O)c1cn(C2OC(CO)C(O)C2O)c2ncnc(N)c12` (stereo not drawn), for which the inhibition is 99.9% (active).

In the case of `CC(C)[C@H]1C(=O)O[C@H](C(C)C)C(=O)N(C)[C@@H](C(C)C)C(=O)O[C@H](C(C)C)C(=O)N(C)[C@@H](C(C)C)C(=O)O[C@H](C(C)C)C(=O)N1C`, the inhibition is 90.7% (active).

For the compound `C[C@@H]1O[C@@H](O[C@H]2C[C@@H](O)[C@]3(CO)[C@H]4[C@H](O)C[C@]5(C)[C@@H](C6=CC(=O)OC6)CC[C@]5(O)[C@@H]4CC[C@]3(O)C2)[C@H](O)[C@H](O)[C@H]1O`, the inhibition is 106% (active).

On to `CCC(C)NC(=O)CCC(=O)OC1O[C@H]2OC3(C)CC[C@H]4[C@H](C)CCC(C1C)C24OO3` (stereo partly drawn), for which the inhibition is 52.3% (active).

For `CC(C)CCn1c(=O)c(C(=O)Nc2ccccc2S(N)(=O)=O)c(O)c2ccccc21`, the inhibition is -7.2%.

`CCOc1ccc(-c2c(C)n(-c3ccc(OCC)cc3)c3[n+]2CCCCC3)cc1`: the inhibition is 87% (active).

`Cc1cccc(-n2c(O)c(/C=C3/C(c4ccccc4)=Nc4ccccc43)c(=O)[nH]c2=O)c1`: the inhibition is 32.8%.

In the case of `CCn1ccnc1CN1CCCC(C(=O)c2cc(Cl)ccc2OC)C1` (stereo not drawn), the inhibition was 0.8%.

On to `COc1ccc(Oc2cc(NC(=O)c3nn(C)cc3[N+](=O)[O-])cc([N+](=O)[O-])c2)cc1`, for which the inhibition was 61.5% (active).
